A short description of assay [1]: yeast TOR pathway RPL19A-GFP modulators, primary screen, cell-based, S. cerevisiae, multiplex flow cytometry (AID 1862; in the data active = percent of DMSO control GFP below about 86%;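 note: lower values mimic rapamycin by blocking the RPL19A rise seen in DMSO cells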). The following applies: S. cerevisiae RPL19A-GFP strain, flow cytometry fluorescence, 3 h; at 10 µM; stronger effect = lower value. (Flow cytometry measures light scatter and fluorescence of single cells or particles in a stream.)
Assay [2] in a line: modulators of MEP2-GFP levels in yeast, primary screen, S. cerevisiae, multiplex flow cytometry (AID 1867;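 active = GFP response, as percent of the DMSO control, above the screen-wide mean plus 3 SD, about 139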;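 note: median GFP channel fluorescence of barcode-gated MEP2-GFP cells measured by flow cytometry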). The settings on record: S. cerevisiae MEP2-GFP strain, 3 h, at 10 µM, stronger effect = higher value, 100% means same as DMSO wells.
Assay [3] in a line: modulators of CIT2-GFP expression in yeast, primary screen, S. cerevisiae, GFP fusion, multiplex flow cytometry (AID 1870;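 active = percent response above a set limit, the screen-wide mean plus 3 SD, cut at about 130% in these data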;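 note: barcoded CIT2-GFP strain pooled with four other GFP strains with rapamycin as positive control; median GFP fluorescence per well over plate mean of DMSO wells so 100% = DMSO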). The settings on record: 3 h, at 10 µM, stronger effect = higher value.
Assay [4] can be described thus: modulators of LAP4-GFP expression in yeast, primary screen, S. cerevisiae, multiplex flow cytometry (AID 1873;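 active = GFP signal, as percent of the solvent control, above the screen mean plus 3 SD, about 149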). The settings on record: 3 h, at 10 µM, stronger effect = higher value.
The nature of assay [5]: modulators of AGP1-GFP expression in yeast TOR pathway, primary screen, cell-based, multiplex flow cytometry, S. cerevisiae (AID 1887;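 active = GFP signal above the screen-wide mean plus 3 SD, that is over about 124.5% of the solvent control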;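 note: AGP1-GFP fusion strain of S. cerevisiae within a five-strain barcoded multiplex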). The settings on record: 3 h, at 10 µM, stronger effect = higher value.
Assay [6] in a line: inhibitors of CD8+ T cell-vesicle binding, pilot screen, LFA-1/ICAM-1 modulator project, MLPCN validation set, flow cytometry (AID 2523;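 active = response below a set limit, under 55% cells CD8-positive and vesicle-bound, and CD8 cells' 90th-percentile brightness under 279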;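 for vesicle binding response: mean PE anti-B7-1 fluorescence of CD8+ cells relative to row control; 100% = QL9-loaded vesicles with DMSO vehicle in the same plate row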). The following applies: 2C mouse CD8+ T cells, at 7 µM, stronger effect = lower value; double positive events: measured here: CD8+/vesicle+ event percentage.
The target of assay [7] is Integrin beta-1 (Homo sapiens) + Integrin alpha-4 (Homo sapiens) (UniProt P13612+P05556). Briefly: inhibition of HUTS-21 binding to VLA-4, pilot screen, VLA-4 allosteric modulator project, U937 cells, HUTS-21 mAb, flow cytometry, validation set (AID 2674;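 active = inhibition above 50%, about 3 SD of the validation set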;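 note: antibody binding induced by the VLA-4 ligand LDV present at three times its Kd; 0% = LDV ligand with antibody and no compound and 100% = antibody without LDV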). The following applies: HUTS-21 LIBS mAb binding, at 6.7 µM, stronger effect = higher value, binding induced by LDV ligand.
Integrin beta-1 (Homo sapiens) + Integrin alpha-4 (Homo sapiens), sequence (P05556 whole entry, looked up): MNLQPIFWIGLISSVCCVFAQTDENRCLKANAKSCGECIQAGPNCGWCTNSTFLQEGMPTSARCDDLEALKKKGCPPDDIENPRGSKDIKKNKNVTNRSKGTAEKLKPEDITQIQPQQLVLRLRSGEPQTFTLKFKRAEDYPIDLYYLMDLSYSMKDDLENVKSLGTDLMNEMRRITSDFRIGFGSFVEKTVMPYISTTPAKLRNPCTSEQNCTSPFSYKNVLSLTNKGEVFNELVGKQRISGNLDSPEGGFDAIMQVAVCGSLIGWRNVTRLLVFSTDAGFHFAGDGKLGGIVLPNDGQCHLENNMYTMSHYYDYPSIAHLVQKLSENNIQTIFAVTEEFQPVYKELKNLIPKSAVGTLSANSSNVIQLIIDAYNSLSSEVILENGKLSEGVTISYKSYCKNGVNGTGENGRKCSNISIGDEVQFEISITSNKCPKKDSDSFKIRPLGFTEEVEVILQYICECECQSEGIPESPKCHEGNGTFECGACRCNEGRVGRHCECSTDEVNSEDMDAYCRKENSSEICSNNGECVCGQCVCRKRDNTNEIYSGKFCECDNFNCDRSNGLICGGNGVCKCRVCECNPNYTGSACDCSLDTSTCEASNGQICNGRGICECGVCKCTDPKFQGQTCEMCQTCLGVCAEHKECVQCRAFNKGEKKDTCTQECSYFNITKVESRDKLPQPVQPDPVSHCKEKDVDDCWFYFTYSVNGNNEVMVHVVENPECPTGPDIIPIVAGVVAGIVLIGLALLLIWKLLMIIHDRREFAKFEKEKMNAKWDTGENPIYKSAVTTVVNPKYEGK
Integrin beta-1 (Homo sapiens) + Integrin alpha-4 (Homo sapiens), sequence (P13612 whole entry, looked up): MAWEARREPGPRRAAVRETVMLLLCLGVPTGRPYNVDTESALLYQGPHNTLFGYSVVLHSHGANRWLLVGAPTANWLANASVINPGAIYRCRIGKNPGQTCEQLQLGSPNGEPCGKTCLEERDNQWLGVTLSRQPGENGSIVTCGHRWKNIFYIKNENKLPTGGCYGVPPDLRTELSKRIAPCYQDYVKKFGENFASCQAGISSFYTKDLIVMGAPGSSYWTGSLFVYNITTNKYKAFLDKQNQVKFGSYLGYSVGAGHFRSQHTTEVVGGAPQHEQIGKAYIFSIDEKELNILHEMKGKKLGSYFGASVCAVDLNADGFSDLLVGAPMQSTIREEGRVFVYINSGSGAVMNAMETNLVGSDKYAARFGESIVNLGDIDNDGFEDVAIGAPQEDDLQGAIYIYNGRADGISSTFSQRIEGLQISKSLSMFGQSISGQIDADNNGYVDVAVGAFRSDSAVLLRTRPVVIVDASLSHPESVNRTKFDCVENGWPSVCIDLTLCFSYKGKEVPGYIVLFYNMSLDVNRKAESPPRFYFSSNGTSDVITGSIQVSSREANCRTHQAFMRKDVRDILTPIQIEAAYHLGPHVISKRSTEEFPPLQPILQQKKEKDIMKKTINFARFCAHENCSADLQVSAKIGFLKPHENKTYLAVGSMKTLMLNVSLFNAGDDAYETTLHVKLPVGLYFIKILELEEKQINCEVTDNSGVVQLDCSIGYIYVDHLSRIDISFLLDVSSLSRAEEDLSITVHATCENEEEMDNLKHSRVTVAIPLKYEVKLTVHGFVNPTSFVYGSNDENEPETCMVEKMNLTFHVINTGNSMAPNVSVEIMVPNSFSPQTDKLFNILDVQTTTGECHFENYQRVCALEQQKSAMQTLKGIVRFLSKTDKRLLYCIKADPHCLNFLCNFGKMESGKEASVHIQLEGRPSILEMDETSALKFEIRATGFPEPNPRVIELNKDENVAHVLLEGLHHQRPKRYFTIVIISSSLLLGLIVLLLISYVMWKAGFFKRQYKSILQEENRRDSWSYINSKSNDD
The nature of assay [8]: superoxide lowering in aged yeast cells, pilot screen, validation compound set (AID 2706;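 active = superoxide response below 65% of plate, a cut near 3 SD across the whole screen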;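 note: yeast exposed to compound for one week at 30 degrees C before staining; 100% = mean of all compound wells on the same plate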). The settings on record: S. cerevisiae aging, superoxide DHE fluorescence; at 10 µM; stronger effect = lower value.
Assay [9] has as its target Beta-adrenergic receptor kinase 1 (Homo sapiens) (UniProt P25098). Description: GRK2 binders displacing RNA aptamer, biochemical, validation, human GRK2, bead flow cytometry (AID 488806). The settings on record: bead-bound GRK2, FAM-aptamer displacement, at 10 µM, stronger effect = higher value.
In assay [10] the target is Beta-2 adrenergic receptor (Homo sapiens) (UniProt P07550). Description: beta2AR agonists driving receptor internalization, pilot screen, cell-based, FAP fluorogen, flow cytometry, validation set (AID 504459;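 active = percent response above 42, roughly 3 SD of non-fluorescent test compounds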;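 note: agonist-driven loss of surface beta2AR via internalization measured by FAP dye flow cytometry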). The settings on record: Am2.2-beta2AR cells, FAP surface receptor flow cytometry; at 10 µM; stronger effect = higher value.
Beta-2 adrenergic receptor (Homo sapiens), sequence (P07550 whole entry, looked up): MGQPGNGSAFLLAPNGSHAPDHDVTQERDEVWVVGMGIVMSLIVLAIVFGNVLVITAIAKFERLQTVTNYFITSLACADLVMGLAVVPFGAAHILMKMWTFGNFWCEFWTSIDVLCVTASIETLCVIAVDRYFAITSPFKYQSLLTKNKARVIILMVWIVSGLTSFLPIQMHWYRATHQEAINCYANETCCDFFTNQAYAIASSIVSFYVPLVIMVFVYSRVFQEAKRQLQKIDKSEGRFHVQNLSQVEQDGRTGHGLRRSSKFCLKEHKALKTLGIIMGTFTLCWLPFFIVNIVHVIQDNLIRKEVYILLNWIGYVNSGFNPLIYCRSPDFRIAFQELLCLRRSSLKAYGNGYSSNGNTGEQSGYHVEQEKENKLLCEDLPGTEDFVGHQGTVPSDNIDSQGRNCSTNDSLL
Assay [11] concerns the target AP-2 complex subunit beta (Homo sapiens) (UniProt P63010). Briefly: inhibitors of arrestin peptide binding to AP2, pilot screen, biochemical, validation set, GST-AP2 beads, flow cytometry (AID 504541;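 active = inhibition above 54%, about 3 SD of non-fluorescent compounds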;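 note: AP2 carries R879A mutation and is captured from E. coli lysate; bead-bound FITC arrestin peptide fluorescence measuring arrestin peptide binding to AP2; 0% = DMSO wells and 100% = excess unlabeled arrestin peptide control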). The settings on record: FITC arrestin peptide, at 10 µM, stronger effect = higher value, AP2 beta2 appendage fragment, R879A mutant.
A short description of assay [12]: yeast V-ATPase proton transport modulators, S. cerevisiae, pHLuorin, HTS validation (AID 504600; in the data active = response above about 15%;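 note: plate controls were DMSO for no effect and reference compound for full effect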). The following applies: S. cerevisiae pHLuorin cytosolic pH, at 10 µM, stronger effect = higher value.
Assay [13] has as its system anti-desmoglein-3 scFv antibody binding to human DSG3. Description: inhibitors of anti-DSG3 scFv binding to DSG3, pilot screen, biochemical, validation compound set, bead-based, flow cytometry (AID 588368;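 active = binding below the plate cutoff, the plate median minus 3 SD, with a reading above zero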;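 note: signal is the median channel fluorescence of bead-bound GFP antibody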). The settings on record: Protein G beads, DSG3-Fc, scFv-GFP binding, at 10 µM, stronger effect = lower value.
A short description of assay [14]: inhibitors of fungal efflux pumps CDR1, CDR2, MDR1, pilot screen, validation compound set, multiplex, phenotypic (AID 588506;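 active = efflux inhibition above 0.42, the validation set average plus 4 SD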;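 note: Nile Red retained in cells so higher fluorescence means more efflux inhibition; 0 = negative control wells and 1 = enniatin B 25 µM full block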). The following applies: S. cerevisiae pump-expressing triplex, Nile Red efflux flow cytometry; at 10 µM; stronger effect = higher value; the pumps come from Candida albicans.
Assay [15] deals with ATP-binding cassette sub-family B member 6 (Homo sapiens) (UniProt Q9NP58). Briefly: ABCB6 transporter inhibitors, pilot screen, K562-ABCB6 cells, flow cytometry, validation set (AID 588550;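 active = inhibition above the screen-wide mean plus 3 SD, about 51%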;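 note: 0% = DMSO wells and 100% = benzethonium chloride 70 µM positive control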). The settings on record: K562-ABCB6 porphyrin accumulation, 1 h, at 10 µM, stronger effect = higher value.
ATP-binding cassette sub-family B member 6 (Homo sapiens), sequence (Q9NP58 whole entry, looked up): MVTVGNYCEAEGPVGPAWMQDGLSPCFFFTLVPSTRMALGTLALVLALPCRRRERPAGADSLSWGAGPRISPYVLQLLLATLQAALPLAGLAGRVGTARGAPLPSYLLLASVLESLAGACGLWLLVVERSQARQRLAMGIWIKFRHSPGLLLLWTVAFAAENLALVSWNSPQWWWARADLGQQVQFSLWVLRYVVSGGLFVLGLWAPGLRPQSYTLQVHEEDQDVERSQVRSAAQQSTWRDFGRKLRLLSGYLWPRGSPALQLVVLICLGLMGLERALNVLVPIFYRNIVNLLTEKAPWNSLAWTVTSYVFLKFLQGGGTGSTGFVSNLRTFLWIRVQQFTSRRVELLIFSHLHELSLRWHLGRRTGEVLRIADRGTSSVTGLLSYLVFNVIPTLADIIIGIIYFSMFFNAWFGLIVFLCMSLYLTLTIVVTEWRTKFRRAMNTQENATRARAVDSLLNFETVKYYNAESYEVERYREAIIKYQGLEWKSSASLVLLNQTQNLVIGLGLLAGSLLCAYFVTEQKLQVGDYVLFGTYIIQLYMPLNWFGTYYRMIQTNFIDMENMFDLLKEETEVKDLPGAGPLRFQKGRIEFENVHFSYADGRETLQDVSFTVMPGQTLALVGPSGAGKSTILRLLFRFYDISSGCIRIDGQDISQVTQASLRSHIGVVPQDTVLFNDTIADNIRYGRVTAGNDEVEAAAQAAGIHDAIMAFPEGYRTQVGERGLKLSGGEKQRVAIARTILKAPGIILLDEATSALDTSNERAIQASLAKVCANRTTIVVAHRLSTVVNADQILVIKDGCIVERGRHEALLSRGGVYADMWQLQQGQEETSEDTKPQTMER
Assay [16] is described as follows: promoters of myeloid differentiation in arrested cells, primary screen, cell-based, GFP/MAC1 double positive, flow cytometry, validation set (AID 588685;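 active = differentiation response of at least 50%, scaled between solvent and reference control, from cells with both markers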;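 note: compound exposure lasts four days before antibody staining and flow analysis; 0% = DMSO wells and 100% = 5 µM fulvestrant positive control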). The settings on record: ER-HoxA9 marrow cells, stronger effect = higher value, normalized: vehicle 0, fulvestrant 100.

Records with an inconclusive call do not appear. Calls of active or inactive are those of the source.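 Rule for the calls, unless noted: active = aptamer binding inhibition above 30%, about 3 SD of noise from non-fluorescent compounds; inactive = inhibition at or below 30%.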

AP-2 complex subunit beta (Homo sapiens), sequence (P63010 whole entry, looked up, the tested form may be a part, one chain of several): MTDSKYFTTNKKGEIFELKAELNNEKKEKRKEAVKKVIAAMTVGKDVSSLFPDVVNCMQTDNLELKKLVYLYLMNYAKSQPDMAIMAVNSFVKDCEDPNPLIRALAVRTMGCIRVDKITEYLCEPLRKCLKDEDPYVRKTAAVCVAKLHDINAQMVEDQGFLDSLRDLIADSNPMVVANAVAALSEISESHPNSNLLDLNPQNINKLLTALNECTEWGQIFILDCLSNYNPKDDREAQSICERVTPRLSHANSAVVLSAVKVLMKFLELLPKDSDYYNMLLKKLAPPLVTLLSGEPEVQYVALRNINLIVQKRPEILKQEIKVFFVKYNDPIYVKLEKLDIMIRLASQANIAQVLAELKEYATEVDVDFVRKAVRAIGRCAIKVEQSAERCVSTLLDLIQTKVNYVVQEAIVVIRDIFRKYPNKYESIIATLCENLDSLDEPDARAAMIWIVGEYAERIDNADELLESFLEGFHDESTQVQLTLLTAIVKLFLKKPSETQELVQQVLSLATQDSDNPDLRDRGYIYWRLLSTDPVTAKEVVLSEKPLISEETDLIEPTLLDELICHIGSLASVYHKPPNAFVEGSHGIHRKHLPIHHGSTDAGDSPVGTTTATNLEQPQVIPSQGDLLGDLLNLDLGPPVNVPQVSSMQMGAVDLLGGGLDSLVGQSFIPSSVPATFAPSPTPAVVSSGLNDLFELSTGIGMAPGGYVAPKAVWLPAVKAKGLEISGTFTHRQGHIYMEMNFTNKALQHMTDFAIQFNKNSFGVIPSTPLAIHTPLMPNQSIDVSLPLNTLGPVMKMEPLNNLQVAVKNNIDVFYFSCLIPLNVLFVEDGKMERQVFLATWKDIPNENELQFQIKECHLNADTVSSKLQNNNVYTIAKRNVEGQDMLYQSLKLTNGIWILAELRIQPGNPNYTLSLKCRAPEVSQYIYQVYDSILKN
Beta-adrenergic receptor kinase 1 (Homo sapiens), sequence (P25098 whole entry, looked up): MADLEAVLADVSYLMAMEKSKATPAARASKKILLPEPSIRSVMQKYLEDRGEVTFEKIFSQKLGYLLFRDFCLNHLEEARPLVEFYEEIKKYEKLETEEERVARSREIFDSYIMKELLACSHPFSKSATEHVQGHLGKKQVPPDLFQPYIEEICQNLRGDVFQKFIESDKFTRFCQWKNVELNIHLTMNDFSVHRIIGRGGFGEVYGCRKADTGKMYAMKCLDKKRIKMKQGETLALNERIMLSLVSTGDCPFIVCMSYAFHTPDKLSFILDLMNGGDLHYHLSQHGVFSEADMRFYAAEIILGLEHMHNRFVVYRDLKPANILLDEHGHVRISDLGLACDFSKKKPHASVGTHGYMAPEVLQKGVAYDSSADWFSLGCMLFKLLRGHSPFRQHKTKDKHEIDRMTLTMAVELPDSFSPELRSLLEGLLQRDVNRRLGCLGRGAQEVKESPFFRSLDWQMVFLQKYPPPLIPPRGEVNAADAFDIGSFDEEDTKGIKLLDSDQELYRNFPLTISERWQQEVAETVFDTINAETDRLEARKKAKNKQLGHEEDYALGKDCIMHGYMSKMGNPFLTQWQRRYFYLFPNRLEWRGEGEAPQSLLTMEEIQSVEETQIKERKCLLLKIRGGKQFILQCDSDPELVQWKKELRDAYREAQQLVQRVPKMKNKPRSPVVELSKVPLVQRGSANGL

With `COc1ccc(-c2nc(NC(C)=O)sc2-c2ccc(OC)cc2)cc1`, the percent of DMSO control GFP in assay [1] was 104% (inactive). The GFP response vs DMSO in assay [2] was 101% (inactive); in assay [4], 92.6% (inactive). In addition, the percent response of DMSO control in [3] was 99.7% (inactive). Further, the GFP response, % of DMSO in [5] was 90.9% (inactive). In [6], this compound showed a double positive events of 65.9%. Also, the vesicle binding response in assay [6] was 232% (inactive). The inhibition (commonly the relative decrease from the control value, in per cent) in assay [7] was -2.43% (inactive); in [11], -11.5% (inactive); in assay [15], 0% (inactive). For the same compound, in assay [8], the superoxide response (% of plate) was 104% (inactive). The aptamer binding inhibition in assay [9] is 2% (inactive). Moreover, the figures for the response in assay [10] and in [12] were -22.1% (inactive) and 0.09% (inactive), respectively. In addition, the binding (% of control) in assay [13] is 102% (inactive). For the same compound, the efflux inhibition (fraction of control) in assay [14] is -0.29 (inactive). Also, the differentiation response in assay [16] was 14.4% (inactive).

For `Clc1ccc2c(c1)[C@H]1OCC[C@H]1[C@@H](c1ccco1)N2`, the percent of DMSO control GFP in assay [1] is 108% (inactive). The GFP response vs DMSO was 105% (inactive) in [2] and 113% (inactive) in assay [4]. In assay [3], the percent response of DMSO control was 107% (inactive). Further, in assay [5], the GFP response, % of DMSO is 88.8% (inactive). Further, the double positive events in [6] was 54.8%. Further, in assay [6], the vesicle binding response was 144% (inactive). The inhibition was 1.59% (inactive) in assay [7], 3.61% (inactive) in assay [11] and -23% (inactive) in assay [15]. In addition, in assay [8], the superoxide response (% of plate) is 103% (inactive). In addition, the aptamer binding inhibition in [9] is -1% (inactive). Further, the response is 3.26% (inactive) in assay [10] and 3.05% (inactive) in assay [12]. Besides, the binding (% of control) in assay [13] was 104% (inactive). In [14], the efflux inhibition (fraction of control) is 0.27 (inactive). Also, the differentiation response in assay [16] is -16.3% (inactive).

As to `Cn1c(=O)c2[nH]cnc2n(C)c1=O`, the percent of DMSO control GFP in assay [1] was 90.9% (inactive). Besides, the GFP response vs DMSO in [2] is 133% (inactive); in [4] it was 80.9% (inactive). In assay [3], the percent response of DMSO control is 96.6% (inactive). Further, the GFP response, % of DMSO in assay [5] was 87.7% (inactive). This compound registered a double positive events in [6] of 67.8%. Also, in assay [6], the vesicle binding response was 159% (inactive). Moreover, the results for the inhibition in assay [7], in assay [11] and in [15] were -1.3% (inactive), -6.69% (inactive) and 9% (inactive), respectively. Further, in [8], the superoxide response (% of plate) was 95.3% (inactive). In addition, in [9], the aptamer binding inhibition is 4% (inactive). The response was -0.49% (inactive) in [10] and -2.04% (inactive) in assay [12]. In addition, the binding (% of control) in [13] was 101% (inactive). Moreover, in assay [14], the efflux inhibition (fraction of control) is -0.46 (inactive). Further, in assay [16], the differentiation response is -2.46% (inactive).

Regarding `CCOC(=O)C1(Cc2cccc(Cl)c2)CCCN(C2CCN(C(C)=O)CC2)C1` (stereo not given), the percent of DMSO control GFP in assay [1] is 101% (inactive). Moreover, the GFP response vs DMSO in assay [2] and in assay [4] was 101% (inactive) throughout. For the same compound, the percent response of DMSO control in assay [3] is 102% (inactive). Besides, the GFP response, % of DMSO in [5] is 100% (inactive). Besides, in assay [6], the double positive events is 60.5%. The vesicle binding response in assay [6] was 42.6% (inactive). In addition, the values for the inhibition in [7], in assay [11] and in assay [15] were -7.72% (inactive), 34.6% (inactive) and 13% (inactive), respectively. Moreover, the superoxide response (% of plate) in assay [8] is 106% (inactive). For the same compound, in assay [9], the aptamer binding inhibition was -3% (inactive). The response in [10] is -8.31% (inactive); in [12], -5.5% (inactive). Also, the binding (% of control) in assay [13] is 177% (inactive). Moreover, the efflux inhibition (fraction of control) in [14] is -0.1 (inactive). Besides, in assay [16], the differentiation response was -0.73% (inactive).

Consider `C[C@]12CC[C@@H]3c4ccc(O)cc4[C@@H](O)C[C@H]3[C@@H]1CC[C@@H]2O`, for which the percent of DMSO control GFP in assay [1] was 103% (inactive). Further, the GFP response vs DMSO in assay [2] was 101% (inactive); in assay [4], 98% (inactive). In addition, the percent response of DMSO control in [3] is 108% (inactive). Also, the GFP response, % of DMSO in assay [5] is 104% (inactive). Besides, the double positive events in assay [6] came out at 59.1%. For the same compound, the vesicle binding response in assay [6] was 53.4% (inactive). Further, the inhibition in assay [7] is 5.61% (inactive); in assay [11] it was -3.62% (inactive); in [15] it was 11% (inactive). In addition, in assay [8], the superoxide response (% of plate) was 106% (inactive). The aptamer binding inhibition in assay [9] was 26% (inactive). In addition, the response in [10] is -0.21% (inactive); in [12], -0.11% (inactive). Besides, the binding (% of control) in assay [13] is 102% (inactive). The efflux inhibition (fraction of control) in assay [14] is -0.29 (inactive). Moreover, in assay [16], the differentiation response was -3.11% (inactive).

The values above are taken from PubChem BioAssay.
